Bioassay records from PubChem.
An excerpt weighted towards active compounds, which were near 2.9% of everything screened.
Nrf2 ARE act – Nrf2 pathway activation | Potency, µM (titrated, usually from 46.1 µM), actives largely listed as activators | 0.31% of 410,000 active | AID 624171 | AREc32 ARE-luciferase reporter (MCF7-derived line), luminescence, 24 h; also: nearly all actives have a fitted effect of over 65% in size
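AREc32 cells carrying an ARE-driven firefly luciferase reporter were seeded at 1000 cells/well in OPTI-MEM with 5% FBS, then exposed to compound for 24 hr at 37 deg C. Luminescence was read with Steady-Glo after 30 min at RT.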
ATXN viability – cell viability loss in ATXN counter-screen. 0.49% of 400,000 active. Potency, µM (titrated, usually from 56.7 µM), most hits filed as cytotoxic. S2 cells (HEK-293 line with an ATXN2-luciferase reporter) viability, CellTiter-Fluor protease fluorescence, 24 h; also: nearly all actives have a fitted effect of over 40% in size
A549 tox – A549 cytotoxicity, counter-screen for Nrf2 inhibitors; A549 ARE-Fluc cells, CellTiter-Fluor viability, 18-24 h; Potency, µM (series often up to 46 µM), most hits filed as inhibitors; 0.16% of 390,000 active; AID 504648
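A549 ARE-Fluc cells in 5% FBS OPTI-MEM, 5000 cells/well, rested 2 h then exposed to compounds in concentration-response for 18-24 h at 37 °C. Viability by CellTiter-Fluor fluorescence (Ex 405/Em 525) after 30 min; luciferase luminescence (BugLite, 15 min, RT) read afterwards.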
ATXN2 expr inh – reduces ATXN2 reporter expression in HEK-293 cells | HEK-293 ATXN2-luciferase reporter, luminescence, 24 h | Potency, µM (titrated, usually from 57 µM), usual class: inhibitors | 0.72% of 360,000 active | AID 1745845; also: nearly all actives have a fitted effect of over 55% in size
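qHTS (up to 57 uM final) was run with 24 h compound exposure of reporter cells at 37 °C. Each well was multiplexed: SteadyGlo luminescence measured ATXN2-luciferase expression after a fluorogenic Gly-Phe-AFC viability readout (25 uM final).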
Nrf2 block – Nrf2 pathway inhibition. A549 ARE-Fluc reporter, luciferase luminescence, 18-24 h. Potency, µM (series often up to 46 µM), most hits filed as inhibitors. 2.1% of 360,000 active. AID 504444; also: nearly all actives have a fitted effect of over 60% in size
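Concentration-response testing used A549 ARE_Fluc cells at 5000 cells/well. Following an 18-24 h compound incubation, viability was read by fluorescence (Ex 405/Em 525) and luciferase output by luminescence.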
Hits are given with their value; i = inactive; ? = inconclusive; nt = not tested or not shown; [ ] = dose if it differs, or a comment. Calls follow the shape of the dose curve; as a rule, active = well fitted curve in the direction sought with a large enough effect; inconclusive = small, poorly fitted or top-dose-only effect, or another doubt; inactive = no such curve, though single readings can be large; an effect the other way counts as inactive or inconclusive.

SMILES	Nrf2 ARE act	ATXN viability	A549 tox	ATXN2 expr inh	Nrf2 block
O=C(NCc1ccc(F)cc1)n1cc(P(=S)(c2ccccc2)c2ccccc2)c2ccccc21	nt	nt	i	nt	i
CCOC(=O)c1c(C)n(-c2ccccc2)c2ccc(OC(=O)c3ccccc3NC(=O)C(C)(C)C)cc12	i	25.1µM	i	?	i
O=C(CSc1ncnc2ccccc12)NCc1ccco1	i	i	i	i	i
COc1cccc(C=NNC(=O)c2ccncc2)c1O	i	i	i	10µM	i
COC(=O)C1=C(C(=O)OC)[C@@H]2N(Cc3ccccc3)c3ccccc3[C@@]23C[C@@H](C(=O)OC)N(C(=O)c2cc(C)oc2C)C3=N1	i	i	i	?	23.1µM
COc1cc2c(cc1NC(=O)CN(C)Cc1ccc(OC)c(OC)c1)oc1ccccc12	i	i	i	i	16µM
CCN(Cc1ccccc1)S(=O)(=O)c1ccc(C(=O)Nc2nnc(-c3ccccc3OC)o2)cc1	i	i	i	?	13µM
COc1ccc(CNCCC(c2ccc(OC(C)C)cc2)c2ccccc2OC)cc1OC (stereo unspecified)	i	i	i	i	i
C[C@@H]1CN([C@H](C)CO)C(=O)c2cccc(NC(=O)NC3CCCCC3)c2O[C@@H]1CN(C)C(=O)Nc1ccc(C(F)(F)F)cc1	i	22.4µM	?	?	?
CC(Cc1cccs1)NC(=S)Nc1ccc(Cl)c(Cl)c1 (stereo unspecified)	i	i	i	i	?
O=C(Cc1ccc(S(=O)(=O)N2CCOCC2)s1)Nc1ccc(S(=O)(=O)N2CCCCC2)cc1	i	i	i	i	21µM
Cc1nnc(SCC(=O)N2c3ccccc3C(C)(c3ccccc3)CC2(C)C)s1 (stereo unspecified)	i	?	?	?	23.1µM
CCOC(=O)c1c(C)[nH]c(C(=O)OC(C)C(=O)Nc2ccccc2OC)c1C (stereo unspecified)	i	i	i	i	14.6µM
COc1ccc(C(CC(=O)O)c2ccc3c(c2)OCO3)cc1 (stereo unspecified)	i	i	i	i	i
Cc1c(C(C)C)c(=O)n(-c2ccc(S(=O)(=O)NC3CCCCC3)cc2)n1C	i	i	i	?	15µM
OCCNc1c2ccccc2nc2ccccc12	i	nt	?	19µM	?
COc1ccccc1N1CCN(C(=O)c2nc(SC)ncc2Cl)CC1	i	?	i	i	i
Cc1c(Br)cc(F)c([S+](=O)([O-])N2CCN([S+](=O)([O-])c3ccc4c(c3)OCCO4)CC2)c1F	nt	nt	i	nt	i
O=C(NCCSCc1ccccc1)c1ccc(C2SCC(=O)N2Cc2ccccc2)cc1 (stereo unspecified)	i	i	i	i	10µM
CCCCC(=O)NC(c1cccc([N+](=O)[O-])c1)c1ccc2cccnc2c1O (stereo unspecified)	i	?	i	nt	?
O=S(=O)(Nc1cccc(-c2cn3cccnc3n2)c1)c1ccc(-c2ccccc2)cc1	i	i	i	i	nt
CC(C)C(NS(=O)(=O)c1c(Cl)cccc1Cl)C(=O)OCC(=O)c1c[nH]c2ccccc12 (stereo unspecified)	i[9.22 µM]	i	?	i	23.1µM
CC(/C=N/NC(=O)c1nnn(-c2nonc2N)c1CN1CCCCC1)=C\c1ccccc1	i	i	?	i	5.17µM
Cc1sc2ncnc(N(C)Cc3ccco3)c2c1C	i	i	i	i	?
S=C(Nc1ccccc1Cl)N(Cc1ccccc1)Cc1ccccn1	i	i	i	i	21µM
SMILES	Nrf2 ARE act	ATXN viability	A549 tox	ATXN2 expr inh	Nrf2 block
CC(C)c1c(C(=O)N2CCCCC2c2cccnc2)cnn1-c1nccc(-c2cccs2)n1 (stereo unspecified)	nt	i	nt	nt	nt
O=C(NCCN1CCOCC1)c1cnn(-c2ncc3c(n2)-c2ccccc2CC3)c1C1CC1	nt	i	nt	nt	nt
Cc1ccc2nc(SCC(=O)NCC3Cc4cccc(-c5nc(C)cnc5C)c4O3)[nH]c2c1 (stereo unspecified)	nt	i	nt	nt	nt
COC(=O)[C@H]1[C@H]2C[C@@H]3c4[nH]c5cc(OC)ccc5c4CCN3C[C@H]2C[C@@H](OC(=O)COc2ccc(OC)cc2)[C@@H]1OC	nt	i	nt	i	nt
CCOc1cc(/C=N/N=C(N)N)ccc1OCc1ccc(Cl)cc1	i	31.6µM	i	?	i
CCc1ccc(C2c3c(-c4ccccc4O)n[nH]c3C(=O)N2Cc2ccncc2)cc1 (stereo unspecified)	i	25.1µM	i	i	i
Cc1ccc2c(c1)N(C(=O)N1CCC(C(=O)Nc3cccc(F)c3)CC1)CCO2	i	nt	i	nt	i
COC(=O)[C@H](Cc1ccccc1)NC(=O)c1ccc2ccccc2n1	i	i	i	i	i
C=C(C)C(=O)OCC(O)CO (stereo unspecified)	nt	i	nt	i	nt
COc1ccc(-c2noc(-c3ccc(NCc4ccccc4OC)c([N+](=O)[O-])c3)n2)cc1	i	i	i	i	i
CC(C)(C)OC(=O)Cc1nnc(C(C(=O)OCc2ccccc2)c2ccccc2)s1 (stereo unspecified)	nt	nt	i	nt	i
O=S(Cc1ccc(Br)cc1)Cc1nnc(SCc2ccc(Cl)cc2)n1-c1ccccc1 (stereo unspecified)	i	?	?	i	16.4µM
Cc1c(C(=O)N(C)C2CCOC2)sc2ncnc(NCC3(c4ccccc4)CCOCC3)c12 (stereo unspecified)	nt	i	nt	nt	nt
O=C(OCc1cccc(Cl)c1)c1cc(S(=O)(=O)N2CCCCC2)ccc1N1CCOCC1	i	i	i	i	?
c1cnc(N2CCN(c3nc4ccccc4n4cnnc34)CC2)nc1	i	i	i	i	nt
COc1cc(/C=C2\OC(=O)c3c(OC)cccc32)ccc1O	i	i	?	i	nt
COc1ccc(C(=O)NCCn2cc(SCc3c(F)cccc3Cl)c3ccccc32)cc1	i	14.1µM	?	?	?
Cc1oc(-c2ccccc2F)nc1CS(=O)(=O)CC(=O)N1CCCCCC1	i	i	i	i	i
Oc1ccc(C[C@@H]2CNCCN2CCc2cc(C(F)(F)F)cc(C(F)(F)F)c2)cc1	i	?	?	20µM	?
COc1ccc2[nH]c3c(c2c1)CCN1C(=O)C(CC(=O)NCC24CC5CC(CC(C5)C2)C4)C[C@H](C(=O)N2CCOCC2)[C@@]31CCC1CCCC1 (stereo partly specified)	i	i	i	i	20.6µM
CC(=O)NC(c1ccccc1)c1cc([N+](=O)[O-])c2cccnc2c1O (stereo unspecified)	i	?	?	?	15µM
COc1ccc(CNC(=O)c2ccc3ccccc3n2)cc1OC	i	i	i	i	13µM
CCc1ccc2oc(-c3cc(N=Cc4cccc(OC)c4O)ccc3O)nc2c1	10µM	?	i	i	?
CC1CCc2c(cc(-c3ccccc3)n2-c2ccc(C(=O)NC(C)C)cc2)C1 (stereo unspecified)	2.8µM	nt	?	nt	?
COc1ccc(-c2nc3c4ccccc4n(CC(=O)N4CCN(c5ccc(F)cc5)CC4)c(=O)n3n2)cc1	i	i	i	i	nt
O=C(N/N=C1\C/C(=N\NC(=O)c2ccncc2)c2ccccc21)c1ccncc1	?	i	?	nt	7.3µM
CN(C)c1ccc(C=c2c3ccccc3n3c2cc(-c2ccc(Cl)cc2)[n+]3C)cc1	i	11µM	?	?	?
Cc1ccc(Nc2c3c(nc4ccccc24)CCC3)cc1F	i	28µM	i	i	i[9.27 µM]
